Structures are written as SMILES. The campaign covered roughly 1,300 compounds. About 330 (25%) were called active. Not all results are given here. Results with a measured potency or affinity are listed apart. Values without a mark were called inactive. How the calls were made is not given here.

From PubChem BioAssay AID493191 (Broad Institute, 2011) come the findings set out here.

The nature of this assay: MALME3 melanoma cell viability loss, dose response, orthogonal assay for MITF inhibitor project, CellTiter-Glo, cherry-picked (AID 493191). The note with it: CellTiter-Glo luminescence, 24 h; series mostly up to 35 µM; activity change, negative = inhibition: at the top concentration. In general terms: ATP-based viability assays read luminescence as a measure of living cells.
For the compound `Cc1cc(C(=O)O/N=C(\N)c2ccncc2)ccc1[N+](=O)[O-]`, the “activity change, negative = inhibition” value was 8.51%.

As to `Cc1c(NC(=O)C(C)OC(=O)c2ccc([N+](=O)[O-])s2)c(=O)n(-c2ccccc2)n1C` (stereo not drawn), the “activity change, negative = inhibition” value was -11%.

`CCCCOc1ccc(-c2ncc([N+](=O)[O-])cn2)cc1`: the “activity change, negative = inhibition” value was 4.96%.

In the case of `CC(C)(C)N=Cc1cc(-c2ccccc2)sc1O`, the “activity change, negative = inhibition” value was 9.96%.

On to `O=C(N/N=C/c1ccc([N+](=O)[O-])o1)c1sc2ccccc2c1Cl`, for which the “activity change, negative = inhibition” value was -55.5%.

Take `C(#Cc1ccccc1)C[N+]1(CC#Cc2cccc3ccccc23)CCCC1`: the “activity change, negative = inhibition” value is -16.4%.

As to `CSCCNC(=O)c1ccc2nc(Cc3ccccc3F)oc2c1`, the “activity change, negative = inhibition” value is 4.87%.

Take `O=C(CSC(=S)N1CCCCC1)c1c(F)cccc1F`: the “activity change, negative = inhibition” value was -9.52%.

As to `CN(Cc1ccccc1)C1=CC(=[N+]2CCCCC2)CC(C)(C)C1`, the “activity change, negative = inhibition” value is -35.5%.

In the case of `CCOc1cccc(C(=O)NC2=NCCS2)c1`, the “activity change, negative = inhibition” value was -7.89%.

For `CCOC(=O)N1CCC(NC(=O)C2CCCN(Cc3nc(-c4cccc(C)c4)oc3C)C2)CC1` (stereo not drawn), the “activity change, negative = inhibition” value is -2.51%.

`[2H]C(CCOS(N)(=O)=O)c1ccc(C(C)(C)C)cc1` (stereo not drawn): the “activity change, negative = inhibition” value was -5.5%.

In the case of `N/C(=N\OC(=O)c1ccc([N+](=O)[O-])cc1)c1ccc(Br)cc1`, the “activity change, negative = inhibition” value is 8.18%.

Regarding `COc1cc(/C=C/C(=O)N2CCC=CC2=O)cc(OC)c1OC`, the “activity change, negative = inhibition” value is -34.7%.

In the case of `c1ccc(C[n+]2cccc3c4ccccc4ccc32)cc1`, the “activity change, negative = inhibition” value was -16.9%.

With `CCCCN(CC)CCCNC(=O)c1cc2c(=O)n(CC)c3ccccc3c2s1`, the “activity change, negative = inhibition” value was -37.7%.

With `CC1(C)CC(=O)C=C(NC2=CC3OC(c4ccccc4)OCC3OC2=O)C1` (stereo not drawn), the “activity change, negative = inhibition” value is -3.65%.

On to `C(=N\Nc1cc(N2CCCCC2)ncn1)/c1ccco1`, for which the “activity change, negative = inhibition” value is 9.75%.

For `Clc1ccc(-c2nc(-c3ccncc3)no2)c(Cl)c1`, the “activity change, negative = inhibition” value was -4.41%.

Consider `O=C(Cc1cccs1)NCc1ccc(Cl)cc1Cl`, for which the “activity change, negative = inhibition” value was 4.52%.

For `CC(C)n1cc(/C=C/c2cc[n+](C)cc2)c2ccccc21`, the “activity change, negative = inhibition” value was -22.1%.

Take `O=C(Nc1nc(-c2ccccn2)cs1)c1ccc(F)c(S(=O)(=O)N2CCOCC2)c1`: the “activity change, negative = inhibition” value was -20.2%.

In the case of `Cc1ccc(-c2cn3cc(C)ccc3n2)cc1`, the “activity change, negative = inhibition” value is -20.9%.

With `O=C(CSc1ccccn1)c1ccc2c(c1)OCO2`, the “activity change, negative = inhibition” value is 7.19%.

For the compound `COc1cccc(NC(=O)c2cc3c(=O)n4ccccc4nc3n(CC(C)C)c2=N)c1`, the “activity change, negative = inhibition” value is 1.34%.

Turning to `CCOC(=O)c1cn2nc(Oc3ccccc3)ccc2n1`, the “activity change, negative = inhibition” value was 7.09%.

In the case of `CCOC(=O)N1C(=O)[C@](CC)(c2ccccc2)N1C(=O)OCC`, the “activity change, negative = inhibition” value is -32.8%.

With `C/C(=N\Nc1cc(N2CCOCC2)ncn1)c1ccccc1`, the “activity change, negative = inhibition” value is 5.95%.

Consider `CC1(C)Cc2c(sc(NC(=O)Nc3ccccc3)c2C(N)=O)CO1`, for which the “activity change, negative = inhibition” value was -17%.

Consider `Cc1ccc(C)c(S(=O)(=O)N2CCN(Cc3ccc(O)c4ncccc34)CC2)c1`, for which the “activity change, negative = inhibition” value was -29.3%.

For the compound `O=S(=O)(c1ccc(Cl)cc1)N1CCN(Cc2ccc(O)c3ncccc23)CC1`, the “activity change, negative = inhibition” value is -27.6%.

`CN(C)CCNC(=O)COc1ccc(C23CC4CC(CC(C4)C2)C3)cc1`: the “activity change, negative = inhibition” value is -18.4%.

With `CN(C)c1ccc(/C=C2\SC(=O)N(CCc3nnc(N)s3)C2=O)cc1`, the “activity change, negative = inhibition” value was -0.215%.

Turning to `Cc1[nH]n(-c2ccccc2)c(=O)c1N=Nc1cccc(C(=O)O)c1`, the “activity change, negative = inhibition” value was -4.5%.

On to `C/C(=C\c1ccccc1)C(=O)Nc1ccc(Cl)cn1`, for which the “activity change, negative = inhibition” value is 10.3%.

As to `O=[N+]([O-])c1cc(CN2CCN(c3ccccc3)CC2)c(O)c2ncccc12`, the “activity change, negative = inhibition” value is -17%.

As for `O=[N+]([O-])c1ccccc1OCCCOc1cccc2cccnc12`, the “activity change, negative = inhibition” value was -2.87%.

With `Cc1ccc(-c2cn(-c3ccc(SC(F)F)cc3)c3[n+]2CCC3)cc1`, the “activity change, negative = inhibition” value was -6.53%.

On to `C#CC(=O)N(c1ccc(OC)cc1OC)C(C(=O)NC1CCCC1)c1cccs1` (stereo not drawn), for which the “activity change, negative = inhibition” value was -29.6%.

Turning to `C#CC(=O)N(c1ccc(OC)c(OC)c1)C(C(=O)NC1CCCC1)c1cccs1` (stereo not drawn), the “activity change, negative = inhibition” value was -16.9%.

With `COc1ccc(N(CC(=O)NCC2CCCO2)S(=O)(=O)c2ccccc2)cc1OC` (stereo not drawn), the “activity change, negative = inhibition” value is 6.21%.

Consider `Cc1ccc(NC(=O)c2ccc(OCC3CCCO3)cc2)c(C)c1` (stereo not drawn), for which the “activity change, negative = inhibition” value was -0.239%.

On to `CN(C)/C=N/c1ncc(C(=O)c2ccccc2)s1`, for which the “activity change, negative = inhibition” value is 4.34%.

On to `Cc1ccc2nc(Cc3ccc(N)cc3)oc2c1`, for which the “activity change, negative = inhibition” value was 11.7%.

On to `CCc1nc2oc3ccccc3c(=O)c2cc1C(=O)OC`, for which the “activity change, negative = inhibition” value was -19.5%.

In the case of `COCCN(C(=O)CCl)C(C(=O)NC1CCCCC1)c1ccccc1C` (stereo not drawn), the “activity change, negative = inhibition” value was -27.4%.

As to `COc1ccc(C(C(=O)NC2CCCCC2)N(C(=O)CCl)c2ccc(OC)cc2)cc1` (stereo not drawn), the “activity change, negative = inhibition” value was -40.5%.

For the compound `COc1ccc(N(C(=O)CCl)C(C(=O)NC2CCCCC2)c2cccnc2)cc1` (stereo not drawn), the “activity change, negative = inhibition” value was -36.5%.

As for `Cc1cc(NC(=O)c2ccc(Cl)cc2Cl)no1`, the “activity change, negative = inhibition” value is 10.7%.

With `COCn1c(COc2ccccc2)nc2ccccc21`, the “activity change, negative = inhibition” value is -15.3%.

For `COc1ccc(Br)cc1/C=C/C(=O)c1ccc(NC(C)=O)cc1`, the “activity change, negative = inhibition” value is -21.7%.

As to `O=C(N/N=C/c1ccccc1Cl)c1n[nH]c2c1CCCC2`, the “activity change, negative = inhibition” value was -40.8%.

`Nc1c(N(CCC2=CCCCC2)C(=O)COc2ccc([N+](=O)[O-])cc2)c(=O)[nH]c(=O)n1Cc1ccccc1`: the “activity change, negative = inhibition” value is -48.9%.

For the compound `Nc1ccc(Oc2cccc(Oc3ccc(N)cc3)c2)cc1`, the “activity change, negative = inhibition” value is 1.28%.

As for `O=[N+]([O-])c1ccc(Sc2cc[n+]([O-])c3ccccc23)c([N+](=O)[O-])c1`, the “activity change, negative = inhibition” value is -23.8%.

For `Cc1ccc(O)c(NC(=O)c2ccc3c(c2)C(=O)N(CC(C)C)C3=O)c1`, the “activity change, negative = inhibition” value was -3.64%.

Regarding `O=C(Nc1ccc2nc3n(c(=O)c2c1)CCCC3)c1cc([N+](=O)[O-])ccc1F`, the “activity change, negative = inhibition” value is 2.71%.

With `O=C(Nc1ccc2c(c1)OCCO2)c1cccc(Cl)c1Cl`, the “activity change, negative = inhibition” value is 1.87%.
